An excerpt weighted towards active compounds, which were near 3.6% of everything screened.
AmpC detergent: inhibitors of E. coli AmpC beta-lactamase with detergent. P00811. AmpC hydrolysis of nitrocefin, absorbance 480 nm, 0.01% Triton. Potency, µM (top dose mostly 114 µM), inactives show at the top dose activity change, negative = inhibition, actives largely listed as inhibitors. 370,000 tested, 0.041% active. AID 485294;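 further: 0% = no-compound wells and -100% = no-enzyme wells; nearly all actives have a fitted effect of over 25% in size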
Target sequence (P00811 whole entry, looked up): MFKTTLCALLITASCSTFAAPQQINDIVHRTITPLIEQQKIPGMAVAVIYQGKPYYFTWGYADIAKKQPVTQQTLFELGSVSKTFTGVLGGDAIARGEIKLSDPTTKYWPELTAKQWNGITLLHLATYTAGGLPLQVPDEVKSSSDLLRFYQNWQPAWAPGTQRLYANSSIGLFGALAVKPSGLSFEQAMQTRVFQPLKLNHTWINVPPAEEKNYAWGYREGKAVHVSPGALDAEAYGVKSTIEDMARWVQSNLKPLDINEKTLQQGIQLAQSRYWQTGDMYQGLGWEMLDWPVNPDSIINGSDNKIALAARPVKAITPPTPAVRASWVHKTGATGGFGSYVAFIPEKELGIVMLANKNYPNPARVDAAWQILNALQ
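20 mM phosphate pH 7.0 + 0.01% (detergent screen) or 0.0001% Triton X-100; 5.3 nM AmpC reagent; cpd preinc 15 min RT; nitrocefin (800 uM stock) to start; A480 q20 s × 4 min; Activity was normalised to no-enzyme and no-compound control wells.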
Giardia FBPA inh: inhibitors of Giardia lamblia fructose-1,6-bisphosphate aldolase; 290,000 tested, 0.71% active; A8B2U2; purified Giardia FBPA; AID 2451; Potency, µM (highest dose often 59.6 µM), without a hit: top-dose activity, negative = inhibition, usual class: inhibitors; further: nearly all actives have a fitted effect of over 55% in size
Target sequence (A8B2U2 whole entry, looked up): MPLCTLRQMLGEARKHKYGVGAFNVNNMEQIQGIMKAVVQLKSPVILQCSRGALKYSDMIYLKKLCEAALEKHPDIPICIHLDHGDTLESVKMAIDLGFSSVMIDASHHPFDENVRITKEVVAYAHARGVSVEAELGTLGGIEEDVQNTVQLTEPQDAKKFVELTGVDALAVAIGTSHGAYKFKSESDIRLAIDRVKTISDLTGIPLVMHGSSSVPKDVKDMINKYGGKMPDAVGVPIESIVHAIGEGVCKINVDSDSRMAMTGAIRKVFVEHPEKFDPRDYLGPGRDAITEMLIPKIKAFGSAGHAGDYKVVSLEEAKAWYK
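Giardia FBPA (40 nM reagent) was preincubated 10 min at RT with compound (up to 57.5 uM final), then substrate plus GAPDH/TPI/NAD/arsenate coupling system with diaphorase/resazurin was added; resorufin fluorescence (525/598 nm) was read after 20 min.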
AmpC no deterg: blocks E. coli AmpC beta-lactamase in detergent-free assay. P00811. AmpC nitrocefin hydrolysis, absorbance 480 nm, 0.0001% Triton. Potency, µM (series often up to 57.1 µM), for the others: at the highest dose activity change, negative = inhibition, hits mostly inhibitors. 330,000 tested, 0.52% active. AID 485341;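 further: plate controls were no compound for no effect and no enzyme for full effect; nearly all actives have a fitted effect of over 20% in size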
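20 mM phosphate pH 7.0 + 0.01% (detergent screen) or 0.0001% Triton X-100; 5.3 nM AmpC reagent; cpd preinc 15 min RT; nitrocefin (800 uM stock) to start; A480 q20 s × 4 min; Activity was normalised to no-enzyme and no-compound control wells.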
Sm TGR block: S. mansoni TGR enzyme inhibition | Potency, µM (doses to about 114 µM), for the others: top-dose activity change, negative = inhibition, most hits filed as inhibitors | AID 485364 | Q962Y6 | purified TGR, DTNB reduction, TNB absorbance 405 nm | 360,000 tested, 3% active; further: nearly all actives have a fitted effect of over 60% in size
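TGR 20 nM + NADPH 100 uM (dispensed conc.), cpd preinc 15 min RT; start with NADPH (500 uM addition) then DTNB (15 mM addition). Kinetic TNB absorbance, 405 nm filter. Four-parameter Hill fit across titration.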
Numbers without * were called inactive; ? = inconclusive; · = no result shown; ! = not confirmed by another sample; [ ] = another dose, or the depositor's remark. The call rests on the fitted dose curve; in most records, active means well fitted curve in the direction sought with a large enough effect; inconclusive means small, poorly fitted or top-dose-only effect, or another doubt; inactive means no such curve, though single readings can be large; an effect the other way counts as inactive or inconclusive. Unless noted, on the % scale 0 is the no-effect control and ±100 the full control effect; potency means the concentration at half of the fitted maximal effect.

SMILES | AmpC detergent | Giardia FBPA inh | AmpC no deterg | Sm TGR block
Cc1cc(C)c(S(=O)(=O)NCC(c2ccco2)S(=O)(=O)c2ccccc2)c(C)c1 (stereo not given) | 10.5% | · | · | 17.8µM*
CN(C)c1nc(N)nc(-c2nc3ccccc3s2)n1 | -1.4% | 8.7% | 0.2% | -2.0%
Cn1c(COc2ccc(Cl)cc2)nnc1SCc1ncc(-c2ccccc2)o1 | 3.1% | -5.5% | 105.9% | 22.4µM*
Cc1cc(C)nc(/N=C2\NC(=O)CC(C(=O)O)N2c2ccc(Cl)cc2)n1 (stereo not given) | ? | -14.0% | 8.91µM* | 2.3%
COc1ccc(N(CC(=O)NN=C2CCN(C)CC2)S(=O)(=O)c2ccccc2)c(OC)c1 | 0.5% | 9.2% | -22.9% | 10.7%
O=C(O)C1C2C=CC(O2)C1C(=O)Nc1cccc(C(F)(F)F)c1 (stereo not given) | ? | -1.7% | -9.5% | 100µM*
Cc1ccc(NC2=C(Cl)C(=O)OC2NC(=O)c2ccccc2)cc1 (stereo not given) | -10.9% | 4.2% | -35.6% | -7.6%
O=C(NC(=S)Nc1ccc(CN2CCOCC2)cc1)c1cccc([N+](=O)[O-])c1 | -12.8% | 4.1% | -1.4% | 89.1µM*
Cn1cnc([N+](=O)[O-])c1Sc1nnc(-c2cccnc2)n1C | -5.4% | 1.7% | -17.3% | 0.447µM*
O=C(O)c1ccc(S(=O)(=O)NCC2CCCCC2)cc1 | -9.4% | 5.9% | -10.4% | 0.4%
CCC(=O)N(Cc1cc(=O)[nH]c2ccccc12)c1ccc(C)cc1C | -5.4% | 11.3% | -2.3% | -13.5%
Fc1ccc(Cn2c(-c3cccc(Br)c3)nc3ccccc32)cc1 | 0.4% | · | · | 0.5%
Cc1ccc(/C=C2/NC(=O)N(Cc3ccc(Br)cc3)C2=O)o1 | -5.5% | ? | 2.51µM* | 50.1µM*
CC[N+]1(C)[C@@H]2CC[C@H]1CC(OC(=O)[C@H]1CCC(C(=O)OC3C[C@H]4CC[C@@H](C3)[N+]4(C)CC)(c3ccccc3)c3ccccc31)C2 (stereo not given in full) | ? | · | 21.5% | 50.1µM*
Cc1ccc(C2C(C#N)=C(N)SC(N)=C2C#N)cc1 | ? | ? | -47.8% | ?
COc1cc(OC)cc(-c2c(C#Cc3ccsc3)c3cc(-c4ccc5cc[nH]c5c4)ccc3n2C)c1 | -7.0% | · | -30.9% | 25.1µM*
CCOc1ccc(S(=O)(=O)NCCC(=O)NCCc2ccc(OCC)c(OCC)c2)cc1 | 2.8% | · | ? | 3.16µM*
O=C(N/N=C/C=C\c1ccccc1[N+](=O)[O-])c1cc(-c2ccc3ccccc3c2)n[nH]1 | -9.0% | -1.1% | 10µM* | -24.8%
CCOC(=O)C(=Cc1ccc(-n2ccnc2)cc1)C(=O)OCC | 6.0% | -4.4% | 2.8% | 12.6µM*
Cc1nc(C)c(N)c(=O)[nH]1 | -10.6% | -28.2% | -3.8% | -4.9%
CCc1nc2c(sc3nc4c(cc32)COC(C)(C)C4)c(=O)n1Cc1ccco1 | -2.2% | -30.0% | -1.5% | ?
Cc1cc(=O)[nH]c2nnc(SCCC(C)C)n12 | 0.1% | · | · | -0.7%
Cc1ccc([S+](=O)([O-])N(c2ccccc2)[S+](=O)([O-])C(F)(F)F)cc1 | · | 0.7% | · | ·
COc1ccccc1NC(=O)C1CCN(S(=O)(=O)c2ccc3c(c2)NC(=O)C(C)S3)CC1 (stereo not given) | -0.7% | · | -26.4% | -8.1%
Fc1ccccc1CNCCc1ccc2c(c1)OCO2 | -9.7% | ? | -22.1% | 10µM*
SMILES | AmpC detergent | Giardia FBPA inh | AmpC no deterg | Sm TGR block
CCc1cccc(NC(=O)c2sc3nc4n(c(=O)c3c2C)CCC4)c1 | 1.6% | · | 97.9% | 1.1%
NC(=O)c1ccc(NC(=O)COC(=O)CCC(=O)c2ccc(Cl)cc2)cc1 | 3.0% | 0.9% | -33.7% | 50.1µM*
CCOc1ccc(OCC)c(NC(=O)C2C3C=CC(O3)C2C(=O)NCc2ccco2)c1 (stereo not given) | 3.8% | -20.4% | 3.2% | 50.1µM*
CCc1ccc(N2C(=O)c3sc4nnc(-c5ccccc5)c(=O)n4c3C2=O)cc1 | -4.4% | -1.9% | -48.9% | 10µM*
CCN1C(=O)/C(=C/c2ccc(C)o2)N(C)C1=S | ? | -10.6% | -21.6% | 28.2µM*
Nc1ccc2c(c1)C(=O)C(=O)c1ccccc1-2 | 12.9% | ? | -22.4% | -13.4%
CCc1c(C(C)S(=O)(=O)c2ccc(C)cc2)[nH]c(=O)n1-c1ccc(OC(F)(F)F)cc1 (stereo not given) | 7.4% | 14.5% | 1.9% | 5.62µM*
COC(=O)c1ccc(CSc2nc3ccc(Cl)cc3[nH]2)o1 | -3.6% | -16.5% | -31.0% | ?
CC(=O)C1=C(C)OC(N)=C(C#N)C1c1cc([N+](=O)[O-])ccc1Cl (stereo not given) | -6.3% | -25.7% | -11.4% | 22.4µM*
O=C(CC(=O)Nc1ccccc1C(F)(F)F)Nc1ccccc1C(F)(F)F | 2.5% | 6.2% | -13.1% | -0.4%
Oc1c(CN2CCCC(C(F)(F)F)C2)cc(Cl)c2ccccc12 (stereo not given) | -1.4% | -15.6% | -29.1% | 2µM*
Cc1ccsc1/C=N/N=C/c1sccc1C | 10.5% | 17.5% | -26.0% | 1.2%
CC(C)COc1ccc(C(=O)Nc2cc(S(=O)(=O)N3CCOCC3)ccc2N2CCCC2)cc1 | 7.5% | · | -17.1% | -2.0%
COc1ccc(C2=NCCn3nc4cc([N+](=O)[O-])ccc4c32)cc1 | 5.0% | · | 1.1% | 25.1µM*
CCOc1ccccc1NC(=O)CC1(CC(=O)N2CCOCC2)CCCC1 | -11.4% | · | -6.5% | 39.8µM*
Cc1ccc(S(=O)(=O)C(CNC(=O)c2ccc(F)c(F)c2)c2ccco2)cc1 (stereo not given) | -0.7% | · | · | -24.9%
CCNc1ccccc1CP(=O)(c1ccccc1)c1ccccc1O (stereo not given) | -8.8% | 1.78µM* | 10.4% | 0.501µM*
Cc1ccc(C(=O)Nc2nnc(-c3ccco3)o2)cc1 | -1.1% | 17.6% | 0.1% | -3.6%
CCc1nc2nc(C)c(NS(=O)(=O)c3ccc(C4CCCCC4)cc3)c(=O)n2[nH]1 | -3.9% | 0.2% | -31.9% | -4.1%
COc1cccc(C2C(=O)N(C3CCCCC3)CC(=O)N2CCc2ccc(OC)c(OC)c2)c1 (stereo not given) | 6.0% | · | · | 10.7%
COC(=O)c1scc(S(C)(=O)=O)c1-n1cccc1 | -4.3% | -0.8% | -12.1% | -1.2%
CC(=O)n1cc(N(C(=O)CCl)c2ccc(Cl)cc2)c2ccccc21 | 3.1% | -9.0% | 28.6% | 0.316µM*
Clc1ccc2c(c1)CCc1cccnc1C2=C1CCNCC1 | ? | -1.0% | 115.3% | 44.7µM*!
Cc1ccc(S(=O)(=O)NC2CC2)cc1[N+](=O)[O-] | -12.0% | 10.0% | -22.6% | -27.1%
Cc1ccc(CNC(=O)CC(C)S(=O)(=O)c2ccc3c(c2)NC(=O)CS3)o1 (stereo not given) | -6.7% | -4.1% | -19.9% | 14.1µM*
SMILES | AmpC detergent | Giardia FBPA inh | AmpC no deterg | Sm TGR block
Cc1cc(C)c(S(=O)(=O)NCC(c2cccs2)S(=O)(=O)c2ccccc2)c(C)c1 (stereo not given) | 10.2% | · | · | 0.316µM*
COc1cccc(NC(=S)N(Cc2ccc(Cl)cc2)Cc2ccc(C(=O)O)cc2)c1 | 2.6% | -1.5% | -19.5% | 4.4%
COc1ccccc1C1Nc2cccc3cccc(c23)N1 | -10.5% | ? | -27.3% | ?
Cc1ccc(Nc2nc(N)nc(CN3CCCCCC3)n2)cc1 | ? | -2.3% | -14.7% | 39.8µM*
O=C(NCC(=O)N1CC=C(c2ccccc2)CC1)c1ccc(F)cc1 | · | · | -10.0% | ·
COC(=O)C1=C(C(=O)OC)C(c2ccccc2O)c2sc(=O)[nH]c2S1 (stereo not given) | -12.6% | ? | -22.7% | 39.8µM*

Source: PubChem BioAssay
